BAZ2B inh: qHTS Assay for Inhibitors of BAZ2B | Bromodomain adjacent to zinc finger domain protein 2B (Homo sapiens), Q9UIF8 | AlphaScreen BAZ2B-H3K14Ac peptide displacement | Potency, µM (doses to about 114 µM), most hits filed as inhibitors | 4.4% of 360,000 active; also: nearly all actives have a fitted effect of over 60% in size
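BAZ2B (50 nM) with biotin-H3(5-23)K14Ac peptide (50 nM) in PBS pH 7.4, 0.01% Tween-20, preformed 30 min, then compound 30 min at room temperature; top concentration 110uM. AlphaScreen streptavidin donor/nickel chelate acceptor beads (10 ug/mL final), 20 min dark, signal read.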
JMJD2A Tudor inh: qHTS Assay for Inhibitors of JMJD2A-Tudor Domain | Lysine-specific demethylase 4A (Homo sapiens), O75164 | AlphaScreen JMJD2A-Tudor / H3K4me3 peptide binding | Potency, µM (highest dose often 114 µM), usual class: inhibitors | 4.4% of 390,000 active | AID 504339, 2011; also: nearly all actives have a fitted effect of over 50% in size
GLS inh: qHTS for Inhibitors of Glutaminase (GLS); Glutaminase kidney isoform, mitochondrial (Homo sapiens), O94925; GLS enzymatic activity, qHTS titration; Potency, µM (series often up to 45.5 µM), actives largely listed as inhibitors; 0.21% of 410,000 active; AID 624170, 2012
Target sequence (O94925 whole entry, looked up, canonical isoform): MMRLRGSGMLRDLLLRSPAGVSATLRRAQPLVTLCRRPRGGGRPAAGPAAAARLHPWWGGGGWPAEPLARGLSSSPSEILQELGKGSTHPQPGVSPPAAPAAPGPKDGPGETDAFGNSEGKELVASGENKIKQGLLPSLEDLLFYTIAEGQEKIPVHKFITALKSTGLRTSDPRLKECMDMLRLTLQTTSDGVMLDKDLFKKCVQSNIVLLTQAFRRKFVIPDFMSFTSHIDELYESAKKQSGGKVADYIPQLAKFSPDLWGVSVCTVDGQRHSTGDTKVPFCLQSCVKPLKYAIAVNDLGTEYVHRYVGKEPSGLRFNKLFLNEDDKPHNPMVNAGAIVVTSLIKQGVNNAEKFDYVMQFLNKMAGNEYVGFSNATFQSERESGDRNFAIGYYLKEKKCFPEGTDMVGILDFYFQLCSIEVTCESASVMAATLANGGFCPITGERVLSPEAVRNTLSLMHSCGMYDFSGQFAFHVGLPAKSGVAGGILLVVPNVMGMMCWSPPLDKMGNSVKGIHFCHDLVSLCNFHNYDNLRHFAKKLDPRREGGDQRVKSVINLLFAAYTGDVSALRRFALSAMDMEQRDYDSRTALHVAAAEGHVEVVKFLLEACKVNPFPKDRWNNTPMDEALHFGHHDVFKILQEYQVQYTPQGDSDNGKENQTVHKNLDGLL
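Read-out is an Amplex red fluorescence increase coupled through glutamate oxidase and HRP, measured before and after 30 min room-temperature incubation. hKGA is in 45 mM KH2PO4 (pH 8.2) with 0.02% Tween-20; glutamine added as 1mM solution.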
G9a inh: qHTS Assay for Inhibitors of Histone Lysine Methyltransferase G9a; Histone-lysine N-methyltransferase EHMT2 (Homo sapiens), Q96KQ7; G9a H3K9 monomethylation, AlphaScreen, 2 h; Potency, µM (top dose mostly 102 µM), actives largely listed as inhibitors; 8.8% of 350,000 active; AID 504332, 2011; also: nearly all actives have a fitted effect of over 75% in size
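AlphaScreen detection with an anti-monomethyl H3K9 antibody quantified product after a 2 h room-temperature reaction containing 500 nM biotinylated H3K9 peptide, 20 µM SAM and 20 nM enzyme, which had been preincubated 15 min with compound.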
HP1b binding inh: HTS for Inhibitors of HP1-beta Chromodomain Interactions with Methylated Histone Tails. AlphaScreen HP1-beta / biotin-H3K9me3 peptide binding. Potency, µM (top dose mostly 114 µM), most hits filed as inhibitors. 0.56% of 390,000 active; also: nearly all actives have a fitted effect of over 70% in size
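HP1-beta protein (50 nM final) preincubated 30 min at room temperature with biotinylated H3(1-18)K9me3 peptide (50 nM) in PBS pH 7.4, 0.01% Tween-20, then compound added for 30 min. AlphaScreen streptavidin donor/nickel chelate acceptor beads (10 ug/mL final), 30 min dark, luminescence read.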
Of the large screens only hits and unclear results are named; the others gave an inactive call; ! = a repeat was not active. Sampled rows, rich in hits. Any-hit rate of the full collection: about 10%. Calls follow the shape of the dose curve; as a rule, active = well fitted curve in the direction sought with a large enough effect; inconclusive = small, poorly fitted or top-dose-only effect, or another doubt; inactive = no such curve, though single readings can be large; an effect the other way counts as inactive or inconclusive.

CN(C)c1ccc(/C=N/N2C(=O)c3ccccc3C2=O)cc1	none
Nc1nc(CN2CCCCCC2)nc(Nc2ccc(F)cc2)n1	BAZ2B inh 7.1µM, JMJD2A Tudor inh 79µM, G9a inh 10µM
CCN1CCC(Nc2ccnc3cc(Cl)ccc23)CC1	G9a inh 31.6µM
C=CCN1C(=O)/C(=C2/Sc3ccccc3N2CC)SC1=S	none
CC(C)(C)Nc1nc(C#N)nc(Nc2ccccc2)n1	none (no result: BAZ2B inh, GLS inh, G9a inh, HP1b binding inh)
CCN1CCCC1CNC(=O)c1cc2cc(F)ccc2[nH]1 (configuration not stated)	none
Fc1cccc(Cc2c(-c3ccco3)nc3ccc(Br)cn23)c1	GLS inh 15.8µM (no result: BAZ2B inh, JMJD2A Tudor inh, G9a inh, HP1b binding inh)
O=C(O)c1cn[nH]c1-c1cccc([N+](=O)[O-])c1	G9a inh 35µM
CCc1ccccc1NC(=O)CN1C(=O)COc2ccc(S(=O)(=O)Nc3ccccc3)cc21	none
COc1cccc(CN2CCNC(=O)C2CC(=O)NCCn2nc(C)cc2C)c1OC (configuration not stated)	G9a inh inconclusive
COC(=O)c1ccccc1NC(=O)Cn1c(=O)n(CCCC(=O)NCCc2ccc(OC)c(OC)c2)c(=O)c2ccccc21	none
CCOc1ccc2c(c1)nc(SCC(=O)c1cccs1)n2C	JMJD2A Tudor inh 40µM, G9a inh 25µM
O=C1C(N2CCOCC2)=C(n2nnc3ccccc32)C(=O)c2ccccc21	BAZ2B inh 10µM, G9a inh 39.8µM, HP1b binding inh inconclusive
C[C@@H]1CN([C@H](C)CO)C(=O)CCCn2cc(nn2)CO[C@H]1CN(C)C(=O)c1ccccc1	none (no result: BAZ2B inh, JMJD2A Tudor inh, G9a inh, HP1b binding inh)
CC1(C)C(C=C(Cl)Cl)C1C(=O)N/N=C/c1ccccc1F (configuration not stated)	none (no result: G9a inh)
O=C(Nc1ccc2oc(-c3ccncc3)nc2c1)c1ccc2c(c1)OCCO2	BAZ2B inh 56µM, JMJD2A Tudor inh 56µM, G9a inh 20µM
COc1ccccc1OCCCN1CCC(C(O)(c2ccccc2)c2ccccc2)CC1	none (no result: BAZ2B inh, JMJD2A Tudor inh, G9a inh, HP1b binding inh)
Cc1ccc(NC(=O)C(Cc2ccccc2)n2cccc2)cc1C (configuration not stated)	none
COCCNc1nc(Nc2ccc(C(=O)OC)cc2)c2sccc2n1	none (no result: BAZ2B inh, JMJD2A Tudor inh, G9a inh, HP1b binding inh)
COc1ccc(-c2cc(=O)[nH]c(=S)[nH]2)cc1	G9a inh 50.1µM
O=C(C1=C(O)C(=O)N(CCN2CCOCC2)C1c1cccc(O)c1)c1cc2ccccc2o1 (configuration not stated)	BAZ2B inh inconclusive, JMJD2A Tudor inh inconclusive, G9a inh 50.1µM
COc1ccc(-n2c(=S)[nH]c3sc4c(c3c2=O)CCN(C)C4)cc1	G9a inh 14.1µM (no result: JMJD2A Tudor inh, GLS inh, HP1b binding inh)
NS(=O)(=O)c1cccc(NC(=O)COC(=O)Cc2ccc(S(=O)(=O)N3CCCCC3)s2)c1	BAZ2B inh inconclusive, G9a inh 45µM
CC(=O)NC1Sc2ccccc2N=C1c1ccccc1 (configuration not stated)	JMJD2A Tudor inh 50µM, G9a inh inconclusive, HP1b binding inh inconclusive
COc1cc(/C=N/n2c(COc3ccccc3)n[nH]c2=S)cc(Br)c1O	JMJD2A Tudor inh 12.6µM, G9a inh 1.26µM
COC(=O)c1c2c(nc3ccccc13)CCC2	G9a inh inconclusive
CCCCNC(=O)CCC(=O)NNc1nc2ccccc2c2nc(C)nn12	G9a inh 25.1µM!
COc1ccc(S(=O)(=O)N(Cc2ccccc2)c2ccccc2C(=O)Nc2ccccc2C(=O)NCc2ccco2)cc1	none
CC1=NN(c2cccc(C(=O)O)c2)C(=O)/C1=C\C=C/c1ccccc1	BAZ2B inh inconclusive, JMJD2A Tudor inh inconclusive, GLS inh 16µM, G9a inh 40µM, HP1b binding inh inconclusive
CCN(CC)c1ccc(NC(=O)c2cnc3ccccn3c2=O)c(C)c1	BAZ2B inh inconclusive, JMJD2A Tudor inh 44.7µM, G9a inh 1.78µM, HP1b binding inh inconclusive
CN(C)c1ccc(NC(=O)CN2C(=O)CC(c3ccccc3)=Nc3ccccc32)cc1	G9a inh 2µM
FC(F)(F)c1nc(=S)c2ccccc2[nH]1	JMJD2A Tudor inh 50µM, HP1b binding inh inconclusive
O=C(CSC1=Nc2ccccc2C2=NC(CC(=O)N3CCN(c4ccccc4)CC3)C(=O)N12)NCC1CCCO1 (configuration not stated)	G9a inh 50µM
O=C(c1ccco1)N1CCN(Cc2ccc(F)cc2Cl)CC1	none
COc1cccc(/C=C2/SC(=S)N(CC(=O)Nc3nccs3)C2=O)c1	none (no result: BAZ2B inh, GLS inh, G9a inh)
CCOc1ccc(-n2c(SCC(=O)N3CCC(C)CC3)nc3c([nH]c4ccccc43)c2=O)cc1	none
COc1cc(OC)c(S(=O)(=O)NCc2ccco2)cc1S(=O)(=O)NCc1ccco1	none
Cc1ccc2cc3c(N)c(C(=O)Nc4c(C)[nH]c(=O)[nH]c4=O)sc3nc2c1	BAZ2B inh inconclusive, G9a inh 10µM
CCOC(=O)c1c(C)c(C(=O)NCCOC)c(C)n1CC	none
COc1ccc(Cc2c(O)nc(SCC(=O)NC34CC5CC(CC(C5)C3)C4)[nH]c2=O)cc1	BAZ2B inh inconclusive, G9a inh 45µM
O=C(NC(=S)Nc1ccc(-c2ccccc2)cc1)c1ccccc1	none (no result: BAZ2B inh, G9a inh)
CCC/C=C1/CCCOC(C(=O)NCC2CC2)(C(F)(F)F)C1 (configuration not stated)	none (no result: BAZ2B inh, GLS inh, G9a inh)
S=C(NC1CCCC1)NN1CCOCC1	none
CC(C)CCNC(=O)c1onc(CSc2ccccn2)c1C(=O)NCCC(C)C	JMJD2A Tudor inh 35µM (no result: BAZ2B inh, G9a inh)
CC(=O)c1ccc(NC(=O)CSc2nnc(-c3ccco3)c(-c3ccco3)n2)cc1	BAZ2B inh 45µM, JMJD2A Tudor inh 22µM, HP1b binding inh 32µM (no result: G9a inh)
O=C(CSc1nc(-c2ccccc2)ns1)N1CCOCC1	G9a inh 8.9µM
O=C(NCCc1ccccc1)C(=O)NCC(c1cccnc1)N1CCN(c2ccccc2F)CC1 (configuration not stated)	none
CCNc1ncc2nc(-c3cccc(C#N)c3)c(=O)n(Cc3cccc(OC)c3)c2n1	none (no result: BAZ2B inh, JMJD2A Tudor inh, GLS inh, HP1b binding inh)
COc1ccccc1NC(=O)C1=C(C)Nc2nc(SCc3cc(C)ccc3C)nn2C1c1ccccc1 (configuration not stated)	none
CCc1ccccc1NC(=O)c1nn(-c2ccc(C)cc2)c(=O)c2c1c1ccccc1n2C	none (no result: BAZ2B inh)
COCc1n[nH]c(=S)n1-c1ccccc1	JMJD2A Tudor inh 40µM, G9a inh 40µM
CCN(CC)c1ccc2nc3ccccc3[n+](CC)c2c1	BAZ2B inh 39.8µM, JMJD2A Tudor inh inconclusive, G9a inh 14.1µM, HP1b binding inh inconclusive
C=CCNCCCOc1ccc(C)cc1Br	none
CN(C)c1ccc(C2SCCN2C(=O)c2ccc([N+](=O)[O-])cc2)cc1 (configuration not stated)	BAZ2B inh 44.7µM, JMJD2A Tudor inh inconclusive, G9a inh inconclusive, HP1b binding inh inconclusive
